Laboratory results published in paper PMC7862700, “An all-to-all approach to the identification of sequence-specific readers for epigenetic DNA modifications on cytosine”.

Assays:
Assay in all cases: DAPPL (digital affinity profiling via proximity ligation, sequencing); 10 mM Tris-HCl pH 7.5, 50 mM NaCl, 1 mM DTT, 4% glycerol, room temperature, 30 min; GST-TFs on glutathione beads, 16-mer random dsDNA library, 0.1% formaldehyde crosslink after washing; high values mean tight binding
FEV = molecular target: T1, FEV (Homo sapiens, UniProt Q99581 1-238); details: protein: recombinant; tags: N-terminal GST; dsDNA, one strand shown
T1 sequence: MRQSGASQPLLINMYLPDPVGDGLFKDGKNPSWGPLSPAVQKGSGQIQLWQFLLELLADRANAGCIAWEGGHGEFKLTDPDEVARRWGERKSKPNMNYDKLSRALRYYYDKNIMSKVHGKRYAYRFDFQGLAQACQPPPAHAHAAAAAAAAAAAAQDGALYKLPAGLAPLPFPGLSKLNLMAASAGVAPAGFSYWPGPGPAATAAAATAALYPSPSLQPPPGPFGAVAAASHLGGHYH
In short: (§1)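 In yeast, human transcription factors were expressed with a GST fusion, then pulled down on glutathione beads and given DNA barcodes. Pooled with a tag-only sample, they were exposed to 200 nmole of a 16-mer random double-stranded DNA library (Tris/NaCl/DTT/glycerol buffer, room temperature, 30 min), washed, crosslinked with 0.1% formaldehyde, proximity-ligated using BsaI/T4 ligase for 1 h at 37 °C, PCR-amplified and read on an Illumina NextSeq500. Each hexamer's frequency of reads for a factor, divided by the matching frequency for the tag-only sample, gives the binding signal.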

ETV5 = ETV5 (Homo sapiens, UniProt P41161 1-510); details: protein: recombinant; tags: N-terminal GST; dsDNA, one strand shown
Sequence of ETV5 (P41161 whole entry): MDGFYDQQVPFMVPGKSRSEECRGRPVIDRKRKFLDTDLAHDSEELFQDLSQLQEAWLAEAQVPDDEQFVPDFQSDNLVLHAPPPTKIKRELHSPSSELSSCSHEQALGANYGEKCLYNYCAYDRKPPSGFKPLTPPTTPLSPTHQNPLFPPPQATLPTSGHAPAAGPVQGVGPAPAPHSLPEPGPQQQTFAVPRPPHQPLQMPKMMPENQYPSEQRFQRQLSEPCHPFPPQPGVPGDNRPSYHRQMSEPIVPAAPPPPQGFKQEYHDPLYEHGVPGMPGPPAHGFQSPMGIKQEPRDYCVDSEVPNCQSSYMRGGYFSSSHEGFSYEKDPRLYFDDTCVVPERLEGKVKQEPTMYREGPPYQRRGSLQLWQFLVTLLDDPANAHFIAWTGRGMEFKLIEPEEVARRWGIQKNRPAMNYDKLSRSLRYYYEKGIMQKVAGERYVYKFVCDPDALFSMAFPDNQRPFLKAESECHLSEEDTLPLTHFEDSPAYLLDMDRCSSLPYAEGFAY
In short: as §1

HSF1 = HSF1 (Homo sapiens, UniProt Q00613 1-529); details: protein: recombinant; tags: N-terminal GST; chain copies: 3; dsDNA, one strand shown
Sequence of HSF1 (Q00613 whole entry): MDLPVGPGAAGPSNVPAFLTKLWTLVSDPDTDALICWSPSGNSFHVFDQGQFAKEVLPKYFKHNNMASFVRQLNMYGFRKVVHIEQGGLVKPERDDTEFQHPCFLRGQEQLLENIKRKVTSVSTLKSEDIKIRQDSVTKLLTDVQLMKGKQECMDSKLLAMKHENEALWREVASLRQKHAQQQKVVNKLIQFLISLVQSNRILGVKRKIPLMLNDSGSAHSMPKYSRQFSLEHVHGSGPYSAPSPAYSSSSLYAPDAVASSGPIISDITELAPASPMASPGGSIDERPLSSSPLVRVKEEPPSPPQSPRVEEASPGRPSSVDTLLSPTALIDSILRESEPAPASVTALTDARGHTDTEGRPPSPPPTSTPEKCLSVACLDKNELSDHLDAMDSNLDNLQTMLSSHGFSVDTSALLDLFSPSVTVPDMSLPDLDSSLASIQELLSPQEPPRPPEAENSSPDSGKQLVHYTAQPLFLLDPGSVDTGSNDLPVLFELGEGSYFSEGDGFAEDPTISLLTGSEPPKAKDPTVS
In short: as §1

SPIC = molecular target: T2, SPIC (Homo sapiens, UniProt Q8N5J4 1-248); details: protein: recombinant; tags: N-terminal GST; dsDNA, one strand shown
T2 sequence: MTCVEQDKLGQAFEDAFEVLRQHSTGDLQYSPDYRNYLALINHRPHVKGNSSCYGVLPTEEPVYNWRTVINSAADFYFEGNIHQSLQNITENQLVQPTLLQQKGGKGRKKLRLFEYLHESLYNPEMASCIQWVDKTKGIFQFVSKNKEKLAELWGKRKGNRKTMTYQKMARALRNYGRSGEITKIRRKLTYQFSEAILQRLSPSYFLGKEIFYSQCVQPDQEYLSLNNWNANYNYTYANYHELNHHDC
In short: as §1

ELF4 = ELF4 (Homo sapiens, UniProt Q99607 1-663); details: protein: recombinant; tags: N-terminal GST; dsDNA, one strand shown
Sequence of ELF4 (Q99607 whole entry): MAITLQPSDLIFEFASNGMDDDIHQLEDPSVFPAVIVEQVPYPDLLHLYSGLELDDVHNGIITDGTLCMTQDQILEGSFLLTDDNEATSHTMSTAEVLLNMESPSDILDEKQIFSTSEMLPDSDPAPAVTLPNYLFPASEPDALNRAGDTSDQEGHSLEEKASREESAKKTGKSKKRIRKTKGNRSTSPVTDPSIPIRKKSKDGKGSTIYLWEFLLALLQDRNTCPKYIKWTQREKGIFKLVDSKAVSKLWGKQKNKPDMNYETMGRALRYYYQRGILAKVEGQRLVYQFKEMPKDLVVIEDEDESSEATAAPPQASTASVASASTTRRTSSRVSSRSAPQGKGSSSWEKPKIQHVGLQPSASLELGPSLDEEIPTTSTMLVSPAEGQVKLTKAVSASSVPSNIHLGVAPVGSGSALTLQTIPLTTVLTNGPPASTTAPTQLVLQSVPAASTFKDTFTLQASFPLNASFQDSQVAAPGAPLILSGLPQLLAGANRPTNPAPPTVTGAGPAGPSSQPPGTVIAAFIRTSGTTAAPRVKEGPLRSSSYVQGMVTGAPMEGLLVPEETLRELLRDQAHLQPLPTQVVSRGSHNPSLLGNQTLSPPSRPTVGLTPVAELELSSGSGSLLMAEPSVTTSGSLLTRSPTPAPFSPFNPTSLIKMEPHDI
In short: as §1

ELK4 = molecular target: T3, ELK4 (Homo sapiens, UniProt P28324-2 1-405); details: protein: recombinant; tags: N-terminal GST; dsDNA, one strand shown
T3 sequence: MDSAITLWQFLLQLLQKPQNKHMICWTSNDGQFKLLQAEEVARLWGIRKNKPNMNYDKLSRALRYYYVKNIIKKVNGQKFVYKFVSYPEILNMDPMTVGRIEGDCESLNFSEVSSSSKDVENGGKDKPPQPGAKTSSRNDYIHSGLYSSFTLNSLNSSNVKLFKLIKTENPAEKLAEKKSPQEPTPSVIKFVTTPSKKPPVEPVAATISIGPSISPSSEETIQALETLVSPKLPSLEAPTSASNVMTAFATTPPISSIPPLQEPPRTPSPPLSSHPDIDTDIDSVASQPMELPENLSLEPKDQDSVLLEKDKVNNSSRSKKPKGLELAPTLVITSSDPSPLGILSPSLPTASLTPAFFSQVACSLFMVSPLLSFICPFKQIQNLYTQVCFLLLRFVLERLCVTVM
In short: as §1

ETV2 = molecular target: T4, ETV2 (Homo sapiens, UniProt O00321 1-342); details: protein: recombinant; tags: N-terminal GST; dsDNA, one strand shown
T4 sequence: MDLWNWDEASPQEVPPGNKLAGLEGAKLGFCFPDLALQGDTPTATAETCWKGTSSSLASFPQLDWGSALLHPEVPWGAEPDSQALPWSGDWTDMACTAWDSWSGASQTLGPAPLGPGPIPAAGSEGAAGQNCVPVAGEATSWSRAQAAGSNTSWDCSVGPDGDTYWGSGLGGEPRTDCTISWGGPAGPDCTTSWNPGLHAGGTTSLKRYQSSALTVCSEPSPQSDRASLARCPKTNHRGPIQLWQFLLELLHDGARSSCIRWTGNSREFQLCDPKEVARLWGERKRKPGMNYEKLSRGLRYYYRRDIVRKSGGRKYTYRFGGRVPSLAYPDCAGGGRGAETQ
In short: as §1

ELF3 = molecular target: T5, ELF3 (Homo sapiens, UniProt P78545 1-371); details: protein: recombinant; tags: N-terminal GST; dsDNA, one strand shown
T5 sequence: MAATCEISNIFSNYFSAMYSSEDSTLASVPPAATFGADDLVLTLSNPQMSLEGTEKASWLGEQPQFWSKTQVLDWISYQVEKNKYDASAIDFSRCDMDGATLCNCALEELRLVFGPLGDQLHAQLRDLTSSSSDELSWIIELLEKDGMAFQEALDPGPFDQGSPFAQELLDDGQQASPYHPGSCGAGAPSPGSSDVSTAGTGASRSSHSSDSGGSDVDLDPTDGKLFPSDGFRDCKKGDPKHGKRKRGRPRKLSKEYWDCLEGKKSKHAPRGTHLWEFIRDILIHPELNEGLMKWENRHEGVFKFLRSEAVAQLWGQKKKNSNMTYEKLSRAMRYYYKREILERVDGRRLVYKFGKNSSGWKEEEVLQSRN
In short: as §1

CRX = CRX (Homo sapiens, UniProt O43186 1-299); details: protein: recombinant; tags: N-terminal GST; dsDNA, one strand shown
Sequence of CRX (O43186 whole entry): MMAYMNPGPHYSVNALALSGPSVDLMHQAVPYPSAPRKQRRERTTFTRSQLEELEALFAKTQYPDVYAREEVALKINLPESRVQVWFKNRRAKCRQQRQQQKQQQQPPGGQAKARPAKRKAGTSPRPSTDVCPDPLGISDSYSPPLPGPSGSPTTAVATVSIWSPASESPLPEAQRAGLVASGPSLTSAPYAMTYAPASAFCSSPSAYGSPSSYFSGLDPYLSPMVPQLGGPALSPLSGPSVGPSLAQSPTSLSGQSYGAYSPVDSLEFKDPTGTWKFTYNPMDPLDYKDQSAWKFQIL
In short: as §1

ETV1 = ETV1 (Homo sapiens, UniProt P50549 1-477); details: protein: recombinant; tags: N-terminal GST; dsDNA, one strand shown
Sequence of ETV1 (P50549 whole entry): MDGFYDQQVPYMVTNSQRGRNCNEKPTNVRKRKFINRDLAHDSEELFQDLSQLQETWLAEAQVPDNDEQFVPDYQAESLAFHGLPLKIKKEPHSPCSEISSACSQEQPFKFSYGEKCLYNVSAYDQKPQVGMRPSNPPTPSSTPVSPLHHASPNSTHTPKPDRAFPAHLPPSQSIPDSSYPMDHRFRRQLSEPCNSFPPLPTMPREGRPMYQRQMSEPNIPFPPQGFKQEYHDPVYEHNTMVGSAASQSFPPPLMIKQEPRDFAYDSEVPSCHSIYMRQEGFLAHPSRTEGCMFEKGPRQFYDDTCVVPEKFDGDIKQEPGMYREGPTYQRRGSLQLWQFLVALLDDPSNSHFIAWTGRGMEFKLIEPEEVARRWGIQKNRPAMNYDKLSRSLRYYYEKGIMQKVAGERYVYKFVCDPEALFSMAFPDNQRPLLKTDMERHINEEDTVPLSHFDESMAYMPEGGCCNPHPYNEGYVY
In short: as §1

ERF = molecular target: T6, ERF (Homo sapiens, UniProt P50548 1-548); details: protein: recombinant; tags: N-terminal GST; dsDNA, one strand shown
T6 sequence: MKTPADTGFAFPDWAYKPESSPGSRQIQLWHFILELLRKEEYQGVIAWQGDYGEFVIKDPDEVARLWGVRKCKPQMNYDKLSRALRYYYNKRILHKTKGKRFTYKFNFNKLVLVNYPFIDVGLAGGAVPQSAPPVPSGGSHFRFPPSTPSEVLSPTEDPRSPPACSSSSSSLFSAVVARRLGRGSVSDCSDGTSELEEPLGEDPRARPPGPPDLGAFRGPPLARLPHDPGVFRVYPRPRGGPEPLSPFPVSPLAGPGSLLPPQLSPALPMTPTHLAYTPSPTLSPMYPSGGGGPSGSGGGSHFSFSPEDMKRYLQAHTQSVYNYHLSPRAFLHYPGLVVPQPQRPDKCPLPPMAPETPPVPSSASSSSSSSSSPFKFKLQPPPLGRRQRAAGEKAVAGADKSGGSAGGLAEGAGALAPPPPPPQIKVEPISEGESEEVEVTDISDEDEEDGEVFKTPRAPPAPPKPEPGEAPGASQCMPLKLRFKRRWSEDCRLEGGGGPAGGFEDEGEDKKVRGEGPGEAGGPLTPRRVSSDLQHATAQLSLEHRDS
In short: as §1

ETV3L = molecular target: T7, ETV3L (Homo sapiens, UniProt Q6ZN32 1-361); details: protein: recombinant; tags: N-terminal GST; dsDNA, one strand shown
T7 sequence: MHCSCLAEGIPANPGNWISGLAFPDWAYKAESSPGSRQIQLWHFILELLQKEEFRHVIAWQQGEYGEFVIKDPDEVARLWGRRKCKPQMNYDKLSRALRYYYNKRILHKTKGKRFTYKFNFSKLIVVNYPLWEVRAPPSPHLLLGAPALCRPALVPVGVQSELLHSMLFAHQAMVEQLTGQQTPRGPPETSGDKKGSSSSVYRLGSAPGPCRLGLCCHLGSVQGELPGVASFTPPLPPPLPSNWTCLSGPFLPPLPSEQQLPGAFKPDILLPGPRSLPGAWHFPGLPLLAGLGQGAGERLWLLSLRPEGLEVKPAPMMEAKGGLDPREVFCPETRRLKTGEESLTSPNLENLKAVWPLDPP
In short: as §1

ETS2 = molecular target: T8, ETS2 (Homo sapiens, UniProt P15036 1-469); details: protein: recombinant; tags: N-terminal GST; dsDNA, one strand shown
T8 sequence: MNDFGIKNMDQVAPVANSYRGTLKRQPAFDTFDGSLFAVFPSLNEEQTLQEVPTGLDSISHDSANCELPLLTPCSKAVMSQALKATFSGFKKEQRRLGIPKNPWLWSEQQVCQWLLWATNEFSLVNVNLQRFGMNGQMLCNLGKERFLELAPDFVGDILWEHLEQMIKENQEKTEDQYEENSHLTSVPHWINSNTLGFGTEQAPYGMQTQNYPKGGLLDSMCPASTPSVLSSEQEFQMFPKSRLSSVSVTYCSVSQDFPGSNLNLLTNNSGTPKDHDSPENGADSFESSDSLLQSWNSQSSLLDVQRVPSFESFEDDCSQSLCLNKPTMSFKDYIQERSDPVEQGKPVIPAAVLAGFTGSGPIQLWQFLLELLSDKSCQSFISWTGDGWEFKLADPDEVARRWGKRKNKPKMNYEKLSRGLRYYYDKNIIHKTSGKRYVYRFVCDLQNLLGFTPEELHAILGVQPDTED
In short: as §1

SPDEF = molecular target: T9, SPDEF (Homo sapiens, UniProt O95238 1-335); details: protein: recombinant; tags: N-terminal GST; dsDNA, one strand shown
T9 sequence: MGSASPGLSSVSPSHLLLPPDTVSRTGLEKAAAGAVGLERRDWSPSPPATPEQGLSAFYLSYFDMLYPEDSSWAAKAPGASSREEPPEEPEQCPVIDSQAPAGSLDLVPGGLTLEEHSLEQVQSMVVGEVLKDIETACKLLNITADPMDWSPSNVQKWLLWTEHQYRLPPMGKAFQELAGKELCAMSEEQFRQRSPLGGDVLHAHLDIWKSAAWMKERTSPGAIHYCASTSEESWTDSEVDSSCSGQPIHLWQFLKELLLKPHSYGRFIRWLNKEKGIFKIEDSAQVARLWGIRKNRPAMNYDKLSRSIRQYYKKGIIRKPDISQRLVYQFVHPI
In short: as §1

ETV7 = molecular target: T10, ETV7 (Homo sapiens, UniProt Q9Y603 1-341); details: protein: recombinant; tags: N-terminal GST; dsDNA, one strand shown
T10 sequence: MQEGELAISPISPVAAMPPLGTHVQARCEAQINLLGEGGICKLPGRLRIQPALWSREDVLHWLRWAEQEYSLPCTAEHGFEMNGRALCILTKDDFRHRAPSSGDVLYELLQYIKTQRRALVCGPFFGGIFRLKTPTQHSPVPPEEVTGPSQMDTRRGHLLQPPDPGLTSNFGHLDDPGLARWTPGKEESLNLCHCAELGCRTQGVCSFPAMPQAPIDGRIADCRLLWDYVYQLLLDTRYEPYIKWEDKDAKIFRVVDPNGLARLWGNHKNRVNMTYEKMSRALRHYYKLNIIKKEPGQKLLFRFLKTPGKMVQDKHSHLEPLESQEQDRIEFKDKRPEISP
In short: as §1

ELF5 = molecular target: T11, ELF5 (Homo sapiens, UniProt Q9UKW6-2 1-255); details: protein: recombinant; tags: N-terminal GST; dsDNA, one strand shown
T11 sequence: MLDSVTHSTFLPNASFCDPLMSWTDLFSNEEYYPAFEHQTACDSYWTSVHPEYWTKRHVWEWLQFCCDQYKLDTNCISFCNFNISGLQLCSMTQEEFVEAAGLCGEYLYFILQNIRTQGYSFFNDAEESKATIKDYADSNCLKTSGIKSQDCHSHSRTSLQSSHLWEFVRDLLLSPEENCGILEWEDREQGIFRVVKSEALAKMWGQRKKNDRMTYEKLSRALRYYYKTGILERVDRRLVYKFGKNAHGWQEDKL
In short: as §1

ETV3 = molecular target: T12, ETV3 (Homo sapiens, UniProt P41162-2 1-143); details: protein: recombinant; tags: N-terminal GST; dsDNA, one strand shown
T12 sequence: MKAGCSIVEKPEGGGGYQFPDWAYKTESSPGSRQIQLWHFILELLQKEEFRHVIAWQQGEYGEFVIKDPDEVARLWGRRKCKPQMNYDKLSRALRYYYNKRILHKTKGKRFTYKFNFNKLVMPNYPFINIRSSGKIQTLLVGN
In short: as §1

ETV6 = ETV6 (Homo sapiens, UniProt P41212 1-452); details: protein: recombinant; tags: N-terminal GST; dsDNA, one strand shown
Sequence of ETV6 (P41212 whole entry): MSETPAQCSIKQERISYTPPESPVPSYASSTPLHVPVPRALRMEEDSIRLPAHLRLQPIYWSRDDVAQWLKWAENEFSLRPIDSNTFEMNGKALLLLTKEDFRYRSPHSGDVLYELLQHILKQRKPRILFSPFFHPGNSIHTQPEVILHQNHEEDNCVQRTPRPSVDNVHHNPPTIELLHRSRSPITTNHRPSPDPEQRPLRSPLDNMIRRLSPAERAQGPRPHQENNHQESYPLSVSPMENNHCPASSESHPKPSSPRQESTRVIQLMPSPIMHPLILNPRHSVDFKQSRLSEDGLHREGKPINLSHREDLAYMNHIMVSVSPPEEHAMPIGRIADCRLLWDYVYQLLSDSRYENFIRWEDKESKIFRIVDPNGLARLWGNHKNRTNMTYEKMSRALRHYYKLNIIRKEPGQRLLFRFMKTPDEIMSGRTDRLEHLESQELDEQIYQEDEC
In short: as §1

AAATGC
binding signal (FEV): 1.35 fold enrichment (6-mer frequency, TF over GST control)
binding signal (ETV5): 1.34 fold enrichment (6-mer frequency, TF over GST control)
binding signal (HSF1): 1.09 fold enrichment (6-mer frequency, TF over GST control)
binding signal (SPIC): 1.13 fold enrichment (6-mer frequency, TF over GST control)
binding signal (ELF4): 1.23 fold enrichment (6-mer frequency, TF over GST control)
binding signal (ELK4): 1.37 fold enrichment (6-mer frequency, TF over GST control)
binding signal (ETV2): 1.23 fold enrichment (6-mer frequency, TF over GST control)
binding signal (ELF3): 1.35 fold enrichment (6-mer frequency, TF over GST control)
binding signal (CRX): 1.19 fold enrichment (6-mer frequency, TF over GST control)
binding signal (ETV1): 1.26 fold enrichment (6-mer frequency, TF over GST control)
binding signal (ERF): 1.27 fold enrichment (6-mer frequency, TF over GST control)
binding signal (ETV3L): 1.26 fold enrichment (6-mer frequency, TF over GST control)
binding signal (ETS2): 1.25 fold enrichment (6-mer frequency, TF over GST control)
binding signal (SPDEF): 1.3 fold enrichment (6-mer frequency, TF over GST control)
binding signal (ETV7): 1.34 fold enrichment (6-mer frequency, TF over GST control)
binding signal (ELF5): 1.33 fold enrichment (6-mer frequency, TF over GST control)
binding signal (ETV3): 1.18 fold enrichment (6-mer frequency, TF over GST control)
binding signal (ETV6): 1.35 fold enrichment (6-mer frequency, TF over GST control)
